Results on 88 molecules are retold here after ChEMBL document CHEMBL3988442, “University of Dundee, Small-Polar-MMV Screening Library” (2021).

The whole screen tested about 69,000 compounds, of which about 950 (1.4%) showed an effect of 50% or more. This excerpt belongs to a sample that is enriched for strong results.

The subject of this experiment is Mycobacterium tuberculosis. The experiment can be described thus: Cornell M. t heat shock assay. Also: in the data most compounds retested in dose-response had high values. Format: functional, organism-based. Further details: dose or concentration left out as unconfirmed.
Turning to `CC(CN1CCOCC1)n1cncc1-c1ccc2c(c1)CCCN2C.Cl` (stereo not drawn), the “Percent Effect” value is given as -23.4%. For `COc1ccncc1NCc1ccsc1`, the “Percent Effect” value is -12.4%. The same measure for `CN(C)c1nc(N)nc(CN2CCCC(c3ccccc3)CC2)n1` (stereo not drawn): -13.13%; for `O=C(O)C(F)(F)F.c1ccc(N2CCCC3(CCN(Cc4ccsc4)C3)C2)nc1` (stereo not drawn): -1.694%; for `CNC(=O)c1cc(C2CCCN2)n[nH]1.Cl` (stereo not drawn): 10.86%. As to `COc1cc(NCC(c2ccccn2)N(C)C)ncn1` (stereo not drawn), the “Percent Effect” value is 7.48%. Take `CCc1cn[nH]c1C1CCN(c2cc(C)c3cc(OC)ccc3n2)CC1`: the “Percent Effect” value is reported as 2.652%.

Take `COCC1CN(C(=O)Cc2cccs2)Cc2nnn(CC3CC3)c21` (stereo not drawn): the “Percent Effect” value is reported as -31.31%. On to `Cc1ccc(N2CC[C@@H]3[C@@H]2CCN3C(=O)Cc2ccsc2)nn1.O=C(O)C(F)(F)F`, for which the “Percent Effect” value is 8.036%.

Turning to `CNC(=O)[C@H]1C[C@@H]2CN(Cc3ccc(C)cc3)C[C@H]1O2.O=C(O)C(F)(F)F`, the “Percent Effect” value is 33.5%. To `O=C(c1nc(COc2ccc3c(c2)OCO3)no1)N1CCCC1` belongs 24.96%; to `Cc1ncc(CN(Cc2ccccn2)Cc2ccccc2Cl)n1C.O=C(O)CC(O)(CC(=O)O)C(=O)O`, 34.76%. To `Cl.NCc1cc(-c2ccccc2)n2nccc2n1` belongs -2.564%. To `CCC(=O)N1CCc2[nH]cnc2C12CCN(C(=O)CCS(C)(=O)=O)CC2` belongs 77.54%.

For the molecule `O=C(C1NCCc2[nH]cnc21)N1CCC2(C=Cc3ccccc32)CC1` (stereo not drawn), the “Percent Effect” value is given as 4.298%. For `CCCN(Cc1ccccn1)Cc1ccccc1OC`, the “Percent Effect” value is 31.04%.

In the case of `O=C(O)C(F)(F)F.O=C(O)C(F)(F)F.c1cnc(N2CCC3(COCCN(CC4CCOCC4)C3)C2)nc1` (stereo not drawn), the “Percent Effect” value is recorded as -23.85%. To `CCc1nnc(CSc2ccccn2)o1` belongs 0.1559%; to `O=C(O)CC(O)(CC(=O)O)C(=O)O.c1ccc([C@@H]2CN(Cc3cccnc3)C[C@H]2c2cc[nH]n2)cc1`, -3.502%. The same measure for `COc1ccc(CN2CCc3c(nc(-c4ccccn4)[nH]c3=O)C2)cc1`: 89.16%. The same measure for `O=C(CN1CCCS1(=O)=O)Nc1ccc(OC(F)F)cc1`: -14.39%; for `N#CC1(C(=O)NCCCNc2ccc(C(F)(F)F)cn2)CCCC1`: 102.8%; for `Cn1nnc2c1C(COCc1cccnc1)CN(Cc1ccoc1)C2.O=C(O)C(F)(F)F.O=C(O)C(F)(F)F` (stereo not drawn): -46.31%. In the case of `Cc1nc(CN2CCCC(N(C)CCCc3ccccc3)C2)no1` (stereo not drawn), the “Percent Effect” value is -1.488%.

Consider `CCCn1cc(-c2cc(-c3c[nH]cn3)c(C#N)c(N)n2)c(C)n1`, for which the “Percent Effect” value came to 15.71%. The same measure for `CN(C)c1ccc(CNCc2cnc(N3CCOCC3)nc2)cn1.Cl`: -4.55%. Regarding `COc1ccccc1C(C)N(C)Cc1nc2c(cnn2C)c(=O)[nH]1` (stereo not drawn), the “Percent Effect” value stood at 82.45%. Regarding `COc1cccc(CN2CCc3nc4ccsc4c(=O)n3CC2)c1.Cl`, the “Percent Effect” value is reported as -5.651%.

In the case of `CN(C)S(=O)(=O)N1CCN(c2ccnc(N3CCCCC3)n2)CC1`, the “Percent Effect” value is reported as -3.243%. The same measure for `Cc1noc(NCc2ccc(F)cc2)n1`: -14.89%; for `Cc1ccc(CN2CCC3(CC2)COCCN3S(C)(=O)=O)o1.O=C(O)C(F)(F)F`: 38.18%. The same measure for `COCCNC(=O)Cn1c(-c2cccc(F)c2)nc(C)c(CCO)c1=O`: 66.78%; for `CCCC(O)CN1CC(C)(C)CN(C(=O)CCc2ccccc2)CC1=O` (stereo not drawn): 10.24%. To `Cn1c(CCNc2nccnc2C#N)nc2cc(Cl)ccc21` belongs -3.646%. For `CCN1Cc2ccccc2N(C(=O)C2CCC2)CCC1=O`, the “Percent Effect” value was determined as 52.52%. To `Cc1ccc(C(=O)N2CCC3(CC2)CN(CCN(C)C)C(=O)O3)c(F)c1` belongs 97.5%; to `O=C(O)CC(O)(CC(=O)O)C(=O)O.O[C@@]1(c2ccccn2)CC[C@H]2CN(Cc3cccc(Cl)c3Cl)C[C@H]21`, 14.33%. To `CC(c1cccc(Cl)c1)N(C)CCS(=O)(=O)CCC(N)=O` (stereo not drawn) belongs 31.14%. The same measure for `Cc1ccc(N2CCC(c3cc(Cc4ccccc4)n[nH]3)CC2)nn1`: 6.303%; for `CC(=O)NC1CCN(c2cc(C3CCNCC3)nc(C)n2)C1` (stereo not drawn): -7.027%; for `CCc1c(C)nc2cc(C3CCN(Cc4ccncc4C)C3)nn2c1O` (stereo not drawn): -4.904%.

Regarding `Cc1cnn(CC(C)NCc2nc(-c3ccccn3)no2)c1` (stereo not drawn), the “Percent Effect” value was -11.38%. To `CCc1cc(N(C)Cc2ccncn2)n2nc(C)c(C)c2n1` belongs 89.97%; to `CS(=O)(=O)N1C[C@@H]2CC[C@H](C1)N(C(=O)CCc1n[nH]c3c1CCCC3)C2`, 3.499%. The same measure for `O=C(NCc1cccnc1)N1CCc2ncnc(NC3CC3)c2CC1.O=C(O)C(F)(F)F`: -0.2594%; for `Cn1ncc2c(NCCn3cccc3)nc(C3CCCC3)nc21`: -24.81%; for `CNc1cc(C2CCCNC2)nc(C)n1.Cl.Cl` (stereo not drawn): -17.65%. Consider `FC1(F)CCN(Cc2ccncc2)CC12CCN(c1cccnc1)C2.O=C(O)C(F)(F)F.O=C(O)C(F)(F)F.O=C(O)C(F)(F)F` (stereo not drawn), for which the “Percent Effect” value is recorded as -5.593%.

On to `Cn1cc(CN2CCC[C@]3(C[C@@H](Oc4ccccn4)CO3)C2)cn1.O=C(O)C(F)(F)F.O=C(O)C(F)(F)F`, for which the “Percent Effect” value is given as 27.52%. The same measure for `CCCc1nc(CN2CCCC(Cn3cncn3)C2)no1` (stereo not drawn): -9.9%; for `COc1cccc(-c2nc(CNCCCn3cccn3)cs2)c1`: 37.34%. To `COCCNC(=O)c1ccc2ccc(N(C)CC3CC3)n2c1` belongs 24.26%. To `Cn1ccnc1C(NCc1csc(Br)c1)c1ccccc1` (stereo not drawn) belongs 103.5%; to `Cc1nc(N2CCC(O)(c3ccccc3)CC2)c2c(C)nn(C)c2n1`, 12.95%. Take `COc1coc(C(=O)Nc2nc(C)cs2)cc1=O`: the “Percent Effect” value is 66.21%.

As for `Cn1cc(N2CC3(CCN(CC4CCC4)CC3)OCC2=O)cn1.O=C(O)C(F)(F)F`, the “Percent Effect” value is 10.75%.

Turning to `Cn1cc(N2CCC3(CCCN(Cc4ccc(F)cc4)C3)C2=O)cn1.O=C(O)C(F)(F)F` (stereo not drawn), the “Percent Effect” value was -14.44%. To `COc1cccc2[nH]c(C(=O)N3CCNCC3C(N)=O)cc12.Cl` (stereo not drawn) belongs -10.67%; to `O=C(c1ccco1)N1C(CO)[C@]2(O)CC[C@H]1CC2` (stereo partly drawn), 34.52%. The same measure for `Cc1noc(C)c1CN1C[C@@H]2COC[C@@H](CC(=O)N3CCCCO3)[C@@H]2C1.O=C(O)C(F)(F)F`: -4.663%; for `CC(C)c1noc(CS(=O)(=O)CC(=O)NCc2cccs2)n1`: 58.74%. As to `CCn1c(CN(C)Cc2cnc(C)s2)nc2cc(F)ccc21`, the “Percent Effect” value is given as -9.437%.

As to `COCCNC(=O)Cn1c(-c2ccc(F)cc2)nc(C)c(CCO)c1=O`, the “Percent Effect” value stood at 29.85%. To `CC(=O)c1ccc(NC(=O)NC(C(=O)N(C)C)C(C)C)cc1` (stereo not drawn) belongs 30.77%; to `Cc1nc(C2CCCN2Cc2cc(Cl)c3c(c2)OCCO3)no1` (stereo not drawn), 57.05%; to `O=C(N[C@H]1CCCC[C@@H]1O)c1cccc(-c2nc3ccccc3[nH]2)c1`, 55.91%. Take `CCCc1nc(NCCCOC)c2c(n1)c(C)nn2CC`: the “Percent Effect” value was -13.02%. The same measure for `O=C(O)C(F)(F)F.O=C(c1ccoc1)N1CC[C@@H](N2CCOCC2)[C@@H]1Cc1ccccc1`: -25.18%; for `Cc1ccc(C)c(-n2cc(CN3CC[C@@H](O)C3)c(-c3ccccc3)n2)c1`: 85.17%. `CNC(=O)CN1CCOCC12CCN(Cc1ccncc1)CC2.O=C(O)C(F)(F)F.O=C(O)C(F)(F)F`: the “Percent Effect” value stood at -37.23%. The same measure for `COC[C@@H]1CCC[C@@]12CN(Cc1ccc(C)s1)CCO2.O=C(O)C(F)(F)F`: -18.91%; for `O=C(O)C(F)(F)F.O=C(c1ccno1)N1CCc2ncnc(-c3ccncc3)c2CC1`: 1.058%; for `CCNC(=O)c1cn(C(C)(C)C)c2ncccc12`: 35.45%. Turning to `Cc1cnc(C(=O)N2Cc3ncn(C)c3C(COCC(C)C)C2)cn1.O=C(O)C(F)(F)F` (stereo not drawn), the “Percent Effect” value was found to be 6.608%. The same measure for `Cc1cccc(NC(=O)CN2C(=O)CC(C)(C)c3ccccc32)n1`: -2.777%; for `O=c1[nH]c(-c2ccccc2)nc2c1CCN(S(=O)(=O)N1CCCC1)C2`: 5.135%. In the case of `COCC(=O)NCc1cc(=O)n2c(n1)CN(CC1CCOC1)CCC2.O=C(O)C(F)(F)F` (stereo not drawn), the “Percent Effect” value was -14.54%.

Turning to `Cn1c(CNc2c(F)cccc2-n2cccn2)cc(=O)n(C)c1=O`, the “Percent Effect” value is recorded as 6.656%.

Consider `Cc1nc(N)c2ccc(C3CCCN3)nc2n1.Cl` (stereo not drawn), for which the “Percent Effect” value is -2.129%. For `O=C(O)C(F)(F)F.O=C(O)C(F)(F)F.O=C1NC2(CCN(Cc3cccs3)CC2)CC1c1ccncc1` (stereo not drawn), the “Percent Effect” value was -33.96%. The same measure for `O=C(c1cccs1)N1CC[C@H]2C[C@@H](c3nnc(C4CC4)o3)O[C@@H]2C1`: 56.75%. In the case of `Cc1ccc2c(c1)OCCCC2NCc1nccn1CC(C)C` (stereo not drawn), the “Percent Effect” value was 101.9%. To `CNC(=O)CN1CCOCC2(CCCN(Cc3ccc(F)cc3)C2)C1.O=C(O)C(F)(F)F.O=C(O)C(F)(F)F` (stereo not drawn) belongs -6.144%; to `NC(=O)C1Cn2ccnc2C2(CCN(C(=O)NC3CCCC3)CC2)O1.O=C(O)C(F)(F)F` (stereo not drawn), 2.522%. On to `COc1ccc(OCCNCc2c(C)nn(C)c2N(C)C)cc1.Cl`, for which the “Percent Effect” value is 36.3%.

With `CC(NC(=O)CCn1c(=O)oc2ccccc21)c1ccccn1` (stereo not drawn), the “Percent Effect” value turned out to be -6.717%. The same measure for `Cc1noc(C2CCN(C(=O)CCNc3ncccn3)CC2)n1`: 13.08%; for `Cc1cnn(CC2CCCN2Cc2nc3ccccc3c(=O)[nH]2)c1` (stereo not drawn): 89.62%.
